Results on ten molecules are retold here after the supplement of paper PMC4206467.

In this experiment the test system is Perkinsus marinus PRA240. Description: ATP content (proliferation) relative to DMSO control; higher = more parasite growth (less inhibition). To be noted: 20 µM; 4 days. On the procedure: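 Perkinsus marinus PRA240 trophozoites (2-5x10^6 cells/ml, 100 µl, 96-well) were exposed once to MMV Malaria Box compounds at 20 µM (0.1% DMSO) in triplicate. ATP content (ATPlite bioluminescence) was read at day 4 post-exposure and normalised to DMSO + cells control wells (100% activity). Compounds were identified by joining plate and well to the Malaria Box list.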
Molecule `Oc1ccc(Br)cc1CN1CCN(Cc2ccc(Cl)cc2)CC1` registered an ATP content of 129%.
In turn, `CN(N=O)C1=C(NC2CCCCC2)C(=O)c2ccccc2C1=O` gave an ATP content of 45.9%.
As for `CCOc1cc(CNC(C)C(O)c2ccccc2)cc(Cl)c1OCC` (stereo not given), the figure is 120%; as for `CCOc1c(Cl)cc(CNC(C)C(O)c2ccccc2)cc1OC` (stereo not given), 75.7%.
Regarding `O=C(CCc1ccco1)NC1CCN(CC2(c3ccc(Cl)cc3)CCC2)CC1`, the ATP content was found to be 103%.
As for `COc1cc(CNCCc2ccc(Cl)cc2)cc(OC)c1O`, the figure is 130%; as for `Oc1ccc(C(=C(Cl)Cl)c2ccc(O)cc2)cc1`, 137%.
As for `CCCCCCc1cc(O)c2c3c(c(=O)oc2c1)CCC(C)C3` (stereo not given), the figure is 33.1%.
As for `COc1ccc(CN2CCN(Cc3ccccc3)CC2)c(O)c1`, the figure is 194%; as for `Oc1ccc(Br)cc1CN1CCN(Cc2cccc(F)c2)CC1`, 95.2%.
